Screens (PubChem BioAssay)
Hits are enriched below; roughly 3.1% of the tested compounds scored in any of these assays.
p53null 32C tox: qHTS Screen for Compounds that Selectively Target Cancer Cells with p53 Mutations: Cytotoxicity of p53 Null Cells at the Permissive Temperature; hit rate 0.62% among 55,000; Potency, µM (highest dose often 46.1 µM), most hits filed as cytotoxic; H1299-neo p53 null cells, ATP luminescence, 24 h, 32C; AID 903, 2007; note: nearly all actives have a fitted effect of over 55% in size
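H1299-neo, 600 cells/well; overnight 37C; cpd up to 46 uM, 24 h at 32C; ATPlite luminescence after 20 min RT; normalized to DMSO (0%) and tamoxifen 100 uM (100% kill); Hill-fit AC50.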
pS6 MEF inh: Acumen qHTS Assay for Inhibitors of the mTORC1 Signaling Pathway in MEF (Tsc2-/-, p53-/-) Cells: Sytravon | Tsc2-/- p53-/- MEF, phospho-rpS6 immunofluorescence/PI, 24 h | Potency, µM (highest dose often 38.3 µM), usual class: inhibitors | hit rate 0.78% among 44,000 | AID 493208, 2011; note: nearly all actives have a fitted effect of over 50% in size
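Readout is phospho-S6 Alexa 488 signal normalized to PI per well, reported as % active cells with thresholds set from rapamycin (7.5 nM) and DMSO controls. Cells: Tsc2-/-, p53-/- MEFs, 24 hrs compound at 37 C; PI cell number serves as viability.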
PMP22 txn: Cell-based coincidence reporter assay to measure PMP22 gene transcription in S16 Pmp22-F2sN cells - Primary screen; S16 Pmp22-F2sN Schwann cells, FLuc/NLuc coincidence luminescence, 24 h; hit rate 2% among 43,000; AID 1508649, 2021; Potency, µM (series often up to 57.5 µM), hits mostly inhibitors; active = clear falling dose curves in both reporters; inconclusive = both reporters move, but less clearly or upward; inactive = either reporter flat; the % is the NLuc reporter signal
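qHTS, 1536-well. Cells seeded, compounds added by pin tool, 24 h 37C. Nano-Glo reagent 1 (lysis/FLuc), 10 min RT, read; Stop&Glo, 10 min RT, read NLuc.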
p53null 39C kill: qHTS Screen for Compounds that Selectively Target Cancer Cells with p53 Mutations: Cytotoxicity of p53 Null Cells at the Nonpermissive Temperature. H1299 p53-null (neo) cells, 39C, ATPlite viability, 24 h. hit rate 0.97% among 55,000. Potency, µM (doses to about 46.1 µM), hits mostly cytotoxic; note: nearly all actives have a fitted effect of over 50% in size
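Temperature-shift cytotoxicity format: compound titrations on p53-null or A138V-expressing H1299 cells held 24 hr at 39C, cell ATP then measured, AC50 from Hill model.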
S16 F2sN tox: Cell viability qHTS assay in S16 Pmp22-F2sN cells; AID 1508642, 2021; hit rate 0.48% among 43,000; Potency, µM (series often up to 57.5 µM), most hits filed as cytotoxic; S16 Pmp22-F2sN Schwann cells viability, CellTiter-Glo, 24 h; note: nearly all actives have a fitted effect of over 65% in size
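Viability was measured by CellTiter-Glo luminescence (15 min, room temperature). This followed 24 h at 37 °C of compound exposure (23 nL pin transfer) in S16 Pmp22-F2sN Schwann cells, 500-1,000 per well.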
OvCa metastasis: Primary qHTS assay for Inhibitors of ovarian cancer metastasis using an organotypic tumor microenvironment (TME) model; SKOV3ip1-GFP adhesion/invasion on 3D omental model, fluorescence; Potency, µM (highest dose often 45.8 µM), actives largely listed as inhibitors; hit rate 0.1% among 46,000; AID 1963576, 2024; note: nearly all actives have a fitted effect of over 65% in size
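qHTS, 4-pt dose (0.36-46 umol/L); SKOV3ip1-GFP, 1,200 cells/well, no FBS; primary omental fibroblast/mesothelial co-culture 48 h pre-grown; 2 h RT + 16 h 37 C; PBS wash, 4% PFA; GFP count 488/509 nm.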
Large screens that a line does not name were inactive. Unless noted, calls come from the whole dose curve; as a rule, active = well fitted curve in the direction sought with a large enough effect; inconclusive = small, poorly fitted or top-dose-only effect, or another doubt; inactive = no such curve, though single readings can be large; an effect the other way counts as inactive or inconclusive.

c1ccc(CSc2ccc(-c3ccco3)nn2)cc1	p53null 32C tox 11µM, p53null 39C kill inconclusive (no result: pS6 MEF inh, PMP22 txn, S16 F2sN tox, OvCa metastasis)
Cc1c(NC(=O)c2ccc(C(C)(C)C)cc2)cccc1-c1cn(C)c(=O)c(Nc2ccc(C(=O)N3CCOCC3)cc2)n1	none (no result: p53null 32C tox, pS6 MEF inh, PMP22 txn, p53null 39C kill, S16 F2sN tox)
Clc1cccc(-n2ncc3c(N4CCCCC4)ncnc32)c1	p53null 32C tox 3.16µM, p53null 39C kill 12.6µM
Cc1nnc(N2CCC(C(=O)NCc3ccc(F)cc3)CC2)c2nn(-c3ccc(Cl)cc3)c(C)c12	PMP22 txn inconclusive, OvCa metastasis inconclusive
CN(C)c1nc(Cc2ccc(NC(=O)c3ccc(C(F)(F)F)cc3)cc2)nc(N(C)C)c1CC(=O)O	none (no result: p53null 32C tox, pS6 MEF inh, PMP22 txn, p53null 39C kill, S16 F2sN tox)
Cc1[nH]c(C=C2C(=O)Nc3ccccc32)c(C)c1CCC(=O)O	none (no result: p53null 32C tox, pS6 MEF inh, PMP22 txn, p53null 39C kill, S16 F2sN tox)
CC(C)(C)[N+]([O-])=Cc1ccc(S(=O)(=O)O)cc1S(=O)(=O)O	none (no result: p53null 32C tox, pS6 MEF inh, PMP22 txn, p53null 39C kill, S16 F2sN tox)
Fc1ccc(-n2ncc3c(N4CCCCCC4)ncnc32)cc1	p53null 32C tox inconclusive, p53null 39C kill 14.1µM
Cc1nnc(N2CCC(C(=O)NCCc3ccccc3Cl)CC2)c2nn(-c3ccccc3)c(C)c12	p53null 32C tox inconclusive, PMP22 txn inconclusive, p53null 39C kill 10µM, S16 F2sN tox 35µM, OvCa metastasis inconclusive
Cc1ccn2c(Nc3ccccc3C)c(-c3ccc(N4CCOCC4)cc3)nc2c1	none
O=C(Nc1noc2ccccc12)c1ccc(F)cc1	p53null 32C tox 12.6µM, p53null 39C kill inconclusive
COc1ccc(NC(=O)c2oc3ccccc3c2NC(=O)c2cccc(F)c2)c(OC)c1	PMP22 txn inconclusive
CCOc1ccc(NC(=O)c2ccc(N)cc2)cc1	p53null 32C tox 11µM, p53null 39C kill inconclusive (no result: pS6 MEF inh, PMP22 txn, S16 F2sN tox, OvCa metastasis)
Nc1nc(=O)n([C@H]2C[C@H](O)[C@@H](CO)O2)cc1F	none (no result: p53null 32C tox, pS6 MEF inh, PMP22 txn, p53null 39C kill, S16 F2sN tox)
O=C(NCCc1ccccc1Cl)c1ccc(Cn2c(=O)c3cccn3c3cccnc32)cc1	p53null 32C tox inconclusive, PMP22 txn inconclusive, p53null 39C kill 10µM, OvCa metastasis inconclusive
COc1nc(C)cnc1NS(=O)(=O)c1cccnc1-c1ccc(-c2nnco2)cc1	none (no result: p53null 32C tox, pS6 MEF inh, PMP22 txn, p53null 39C kill, S16 F2sN tox)
O=S(=O)(Nc1ccc2oc3c(c2c1)CCCC3)c1cc(Cl)ccc1Cl	none
CCOc1ccccc1CNC(=O)C1CCN(c2nnc(C)c3c(C)n(-c4ccc(C)cc4)nc23)CC1	p53null 32C tox inconclusive, PMP22 txn inconclusive, p53null 39C kill 16µM, S16 F2sN tox inconclusive, OvCa metastasis 7.9µM
CCOc1ccc(-c2nc3ccccc3c(=O)o2)cc1	p53null 32C tox 3.98µM, p53null 39C kill 6.31µM
Cc1cc(C)c(NC(=O)Cn2c(=O)n(Cc3ccc(C(=O)NCc4ccco4)cc3)c(=O)c3sccc32)c(C)c1	p53null 32C tox inconclusive, PMP22 txn inconclusive, p53null 39C kill 10µM
C=C[C@@H]1CN2CCC1C[C@H]2[C@H](O)c1ccnc2ccc(OC)cc12 (stereo partly specified)	none (no result: p53null 32C tox, pS6 MEF inh, PMP22 txn, p53null 39C kill, S16 F2sN tox)
